Mot1-301 SUMO: inhibitors of SUMOylation pathway: yeast Mot1-301 growth rescue | S. cerevisiae Mot1-301 growth rescue, ATP luminescence, 38.5C; percent above DMSO median, 100 means doubled | growth rescue, % at 18.8 µM | hit rate 1% among 320,000;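 active = every valid replicate shows activation above 250% relative to neutral control wells; inactive = the rest, any valid replicate at or below 250%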
FAS TE block: blocks the thioesterase domain of human fatty acid synthase | recombinant FAS-TE, OMFH fluorogenic substrate, fluorescence endpoint | inhibition, % at 15 µM | hit rate 0.67% among 360,000 | AID 602261 | P49327;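 active = compounds whose normalised, plate-corrected inhibition of enzyme fluorescence in the single-dose primary screen is 50% or more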
Target sequence (P49327 whole entry, looked up, the tested form may be a part): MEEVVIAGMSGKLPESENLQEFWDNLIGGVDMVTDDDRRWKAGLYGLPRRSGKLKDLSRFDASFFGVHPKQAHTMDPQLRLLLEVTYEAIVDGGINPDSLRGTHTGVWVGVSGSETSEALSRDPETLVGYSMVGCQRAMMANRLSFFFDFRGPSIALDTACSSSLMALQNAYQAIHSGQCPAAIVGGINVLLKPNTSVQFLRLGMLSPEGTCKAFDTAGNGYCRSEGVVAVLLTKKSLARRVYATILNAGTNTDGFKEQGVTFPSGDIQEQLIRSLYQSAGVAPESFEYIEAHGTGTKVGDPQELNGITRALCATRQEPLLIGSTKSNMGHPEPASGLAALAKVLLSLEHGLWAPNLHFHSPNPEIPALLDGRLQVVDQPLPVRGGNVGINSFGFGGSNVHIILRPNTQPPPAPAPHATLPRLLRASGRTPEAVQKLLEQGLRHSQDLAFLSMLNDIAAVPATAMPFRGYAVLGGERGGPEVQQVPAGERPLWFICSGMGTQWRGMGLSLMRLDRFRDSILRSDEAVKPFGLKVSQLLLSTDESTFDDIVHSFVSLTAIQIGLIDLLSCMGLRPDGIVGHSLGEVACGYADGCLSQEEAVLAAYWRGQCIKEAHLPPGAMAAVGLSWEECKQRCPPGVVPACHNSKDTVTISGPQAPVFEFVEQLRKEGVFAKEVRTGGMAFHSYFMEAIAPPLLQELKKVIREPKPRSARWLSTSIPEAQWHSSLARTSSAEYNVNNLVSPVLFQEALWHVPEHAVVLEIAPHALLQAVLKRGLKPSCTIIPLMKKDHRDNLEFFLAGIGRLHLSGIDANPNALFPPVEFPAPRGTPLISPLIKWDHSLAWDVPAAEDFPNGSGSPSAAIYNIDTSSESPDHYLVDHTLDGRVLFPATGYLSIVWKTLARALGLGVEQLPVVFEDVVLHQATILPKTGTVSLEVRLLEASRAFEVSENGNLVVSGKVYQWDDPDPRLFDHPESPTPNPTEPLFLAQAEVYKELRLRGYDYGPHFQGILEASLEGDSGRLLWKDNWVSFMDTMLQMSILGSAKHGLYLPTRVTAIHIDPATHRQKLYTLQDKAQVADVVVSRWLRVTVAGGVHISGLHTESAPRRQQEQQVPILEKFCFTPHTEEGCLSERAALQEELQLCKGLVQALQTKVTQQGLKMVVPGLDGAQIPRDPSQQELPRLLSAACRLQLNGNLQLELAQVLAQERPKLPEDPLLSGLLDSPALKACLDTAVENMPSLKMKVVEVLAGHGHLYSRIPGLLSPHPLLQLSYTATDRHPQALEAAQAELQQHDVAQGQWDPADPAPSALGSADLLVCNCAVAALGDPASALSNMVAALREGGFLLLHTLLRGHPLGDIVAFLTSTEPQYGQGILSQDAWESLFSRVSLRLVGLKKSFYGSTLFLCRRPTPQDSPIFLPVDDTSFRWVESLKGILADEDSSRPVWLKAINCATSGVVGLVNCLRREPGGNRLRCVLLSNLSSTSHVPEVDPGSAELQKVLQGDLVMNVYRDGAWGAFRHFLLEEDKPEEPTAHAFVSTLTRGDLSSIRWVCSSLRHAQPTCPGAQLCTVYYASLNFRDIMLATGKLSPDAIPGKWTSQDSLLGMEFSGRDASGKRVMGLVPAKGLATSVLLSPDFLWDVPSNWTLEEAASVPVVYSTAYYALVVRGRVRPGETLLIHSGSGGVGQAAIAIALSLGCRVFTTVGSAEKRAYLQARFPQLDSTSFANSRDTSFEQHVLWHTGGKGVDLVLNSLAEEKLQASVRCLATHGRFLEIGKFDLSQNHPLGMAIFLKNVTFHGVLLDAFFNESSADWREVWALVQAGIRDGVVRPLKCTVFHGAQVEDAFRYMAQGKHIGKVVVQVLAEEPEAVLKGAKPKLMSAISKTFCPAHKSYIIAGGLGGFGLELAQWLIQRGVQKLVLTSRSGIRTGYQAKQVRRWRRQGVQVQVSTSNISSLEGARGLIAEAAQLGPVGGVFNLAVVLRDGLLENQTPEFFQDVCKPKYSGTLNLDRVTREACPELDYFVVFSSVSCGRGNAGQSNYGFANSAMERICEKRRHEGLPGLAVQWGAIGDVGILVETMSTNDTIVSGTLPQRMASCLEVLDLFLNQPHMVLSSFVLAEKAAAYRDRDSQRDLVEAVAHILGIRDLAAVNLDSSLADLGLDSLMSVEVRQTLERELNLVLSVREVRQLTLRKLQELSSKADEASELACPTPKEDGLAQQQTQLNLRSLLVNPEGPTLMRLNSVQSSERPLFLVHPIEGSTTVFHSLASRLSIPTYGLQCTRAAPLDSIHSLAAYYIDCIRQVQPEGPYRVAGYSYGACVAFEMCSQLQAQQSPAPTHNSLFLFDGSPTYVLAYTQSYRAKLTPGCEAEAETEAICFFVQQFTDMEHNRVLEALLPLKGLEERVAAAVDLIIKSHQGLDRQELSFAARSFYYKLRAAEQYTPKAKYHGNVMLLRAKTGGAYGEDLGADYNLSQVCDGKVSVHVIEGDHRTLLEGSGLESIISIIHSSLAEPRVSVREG
H9c2 protect: myocardial damage modulation in H9c2 cells; H9c2 cardiomyocytes, H2O2 injury protection, ATPLite, 2 h; protection from H2O2 cell death, % at 20 µM; hit rate 0.63% among 360,000; AID 588492;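 active = compounds giving at least 50% protection of heart cells from peroxide-induced death in the single-dose screen, raw or plate-pattern-corrected value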
Yeast superoxide: yeast age-related superoxide inhibition as caloric restriction mimetic. S. cerevisiae aged cells, superoxide DHE fluorescence; stronger effect = lower value. superoxide response (% of plate mean), % at 10 µM. hit rate 0.18% among 330,000. AID 2690;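 active = superoxide response under a set limit, about three screen SD below normal, cut at about 65% in these data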;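 also: yeast aged for seven days with compound at 30 °C before DHE staining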
MPTP block: permeability transition pore inhibition. hit rate 1.4% among 360,000. inhibition, % at 10 µM. isolated mouse mitochondria, Ca2+ swelling absorbance, 30 min;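 active = inhibition of 50% or more, scaled per plate between neutral and stimulator controls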
aDG glyco up: increases alpha dystroglycan glycosylation; activation, % at 10 µM; Pro5-aDG cells, alpha-DG glycosylation AlphaScreen (IIH6); 0% Pro5, 100% B10-LARGE cell signal; AID 624168; hit rate 0.22% among 360,000;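 active = activation of at least 8% versus controls, or a plate z-score of at least 8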;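 also: Pro5 are CHO cells carrying HIG-tagged alpha-DG that lacks glycosylation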
Mot1 SUMO dose: yeast SUMO pathway inhibition in dose response. growth activity, percent, % at 42 µM. 2,300 tested, under 10 active. shares compounds with Mot1-301 SUMO. AID 493004. S. cerevisiae Mot1-301 galactose growth, ATP luminescence, 24 h; -100 = growth of slx-deleted rescue strain;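 active = Signal drops as the depositor expects, and the fitted half-maximal dose is no more than ten times the top valid tested dose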;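 also: more negative values mean stronger growth rescue toward the control strain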
Numbers stand for hits. Only some compounds are listed: those with a hit (about 3.8% of all), similar ones and a draw of the others.

What do the screens show for `COC(=O)[C@@]12CCCCN1[C@H](c1ccc(-c3cccc(Cl)c3)c(OC)c1)[C@H]1C(=O)N(C)C(=O)[C@H]12`?
Mot1-301 SUMO: 766.0; FAS TE block: inactive; H9c2 protect: inactive; Yeast superoxide: inactive; MPTP block: inactive; aDG glyco up: inactive; Mot1 SUMO dose: inactive

Results for COc1ccc2[nH]c(=O)c(-c3nnn(-c4ccccc4)n3)cc2c1 ?
Mot1-301 SUMO: inactive; FAS TE block: inactive; H9c2 protect: inactive; MPTP block: inactive; aDG glyco up: inactive

How did Nc1ccc(NC(=O)c2ccco2)c(Cl)c1 do in these assays?
Mot1-301 SUMO: 439; FAS TE block: inactive; H9c2 protect: inactive; Yeast superoxide: inactive; MPTP block: inactive; aDG glyco up: inactive; Mot1 SUMO dose: inactive

Results for Cc1cc(-c2ccc(C(C)C)c(S(=O)(=O)N3CC(=O)Nc4ccccc43)c2)on1 ?
Mot1-301 SUMO: 580.6; FAS TE block: inactive; H9c2 protect: inactive; Yeast superoxide: inactive; MPTP block: inactive; aDG glyco up: inactive; Mot1 SUMO dose: inactive

Results for CC(=O)Nc1ccc(S(=O)(=O)N(C)c2ccc(O)cc2)cc1 ?
Mot1-301 SUMO: inactive; FAS TE block: inactive; H9c2 protect: inactive; Yeast superoxide: inactive; MPTP block: inactive; aDG glyco up: inactive

What do the screens show for `O=S(=O)(NN=C1CCCCCCC1)c1ccccc1`?
FAS TE block: inactive; H9c2 protect: inactive; MPTP block: inactive; aDG glyco up: inactive

Results for CCOC(=O)COc1cc2c3c(c(=O)oc2cc1C)CCCC3 ?
Mot1-301 SUMO: inactive; FAS TE block: inactive; H9c2 protect: inactive; Yeast superoxide: inactive; MPTP block: inactive; aDG glyco up: inactive

Results for O=C1COc2ccc(C(=O)COC(=O)c3ncc(Cl)c(Cl)c3Cl)cc2N1 ?
Mot1-301 SUMO: 851.5; FAS TE block: inactive; H9c2 protect: inactive; Yeast superoxide: inactive; MPTP block: inactive; aDG glyco up: inactive; Mot1 SUMO dose: inactive

Results for CCOC(=O)CNC(=O)c1cccnc1 ?
Mot1-301 SUMO: active; FAS TE block: inactive; H9c2 protect: inactive; Yeast superoxide: inactive; MPTP block: inactive; aDG glyco up: inactive; Mot1 SUMO dose: inactive

Results for CC(=O)Nc1ccc(NC(=O)c2cc(=O)c3cc(C)cc(C)c3o2)cc1 ?
Mot1-301 SUMO: inactive; FAS TE block: inactive; H9c2 protect: inactive; Yeast superoxide: inactive; MPTP block: inactive; aDG glyco up: inactive

Results for Cc1cc(F)cc(-c2cc(C(=O)NCc3ccc(C(F)(F)F)cc3)[nH]n2)c1 ?
FAS TE block: inactive; H9c2 protect: inactive; MPTP block: inactive; aDG glyco up: inactive

How did COc1ccc(C(C)(C)C)cc1NC(=O)CCNC(=O)c1ccco1 do in these assays?
Mot1-301 SUMO: inactive; FAS TE block: inactive; H9c2 protect: inactive; Yeast superoxide: inactive; MPTP block: inactive; aDG glyco up: inactive

How did C/C(=N\NC(=O)c1cccc(N/N=C(\C)c2ccc([N+](=O)[O-])cc2)c1)c1ccc([N+](=O)[O-])cc1 do in these assays?
Mot1-301 SUMO: 540; FAS TE block: inactive; H9c2 protect: inactive; Yeast superoxide: inactive; MPTP block: inactive; aDG glyco up: inactive; Mot1 SUMO dose: inactive

Results for COc1cccc(-c2nn3c(-c4cc(C)[nH]n4)nnc3s2)c1 ?
Mot1-301 SUMO: inactive; FAS TE block: inactive; H9c2 protect: inactive; Yeast superoxide: inactive; MPTP block: inactive; aDG glyco up: inactive

How did CC1=Nc2ccccc2/C1=C\c1nc(-c2ccccc2)oc1O do in these assays?
Mot1-301 SUMO: 623; FAS TE block: inactive; H9c2 protect: inactive; Yeast superoxide: inactive; MPTP block: inactive; aDG glyco up: inactive; Mot1 SUMO dose: inactive

Results for Cc1ccc(O)c(C(=O)CC(=O)c2cccc(F)c2)c1 ?
Mot1-301 SUMO: 538; FAS TE block: inactive; H9c2 protect: inactive; Yeast superoxide: inactive; MPTP block: inactive; aDG glyco up: inactive; Mot1 SUMO dose: inactive

How did CCCCC(=O)NC(=S)Nc1cccc(C(=O)O)c1 do in these assays?
Mot1-301 SUMO: active; FAS TE block: inactive; H9c2 protect: inactive; Yeast superoxide: inactive; MPTP block: inactive; aDG glyco up: inactive; Mot1 SUMO dose: inactive

Results for COC(=O)[C@@]12CCCCN1[C@H](c1ccc(-c3cccc(Cl)c3)cc1)[C@H]1C(=O)N(C)C(=O)[C@H]12 ?
Mot1-301 SUMO: inactive; FAS TE block: inactive; H9c2 protect: inactive; Yeast superoxide: inactive; MPTP block: inactive; aDG glyco up: inactive

Results for CC(=O)/C(N)=N/Nc1cccc(Cl)c1 ?
Mot1-301 SUMO: 437; FAS TE block: inactive; H9c2 protect: inactive; Yeast superoxide: inactive; MPTP block: inactive; aDG glyco up: inactive; Mot1 SUMO dose: inactive

Results for COCCN(C(=O)c1csnn1)C(C(=O)NC1CCCCC1)c1ccccc1 (configuration not stated) ?
Mot1-301 SUMO: 441; FAS TE block: inactive; H9c2 protect: inactive; Yeast superoxide: inactive; MPTP block: inactive; aDG glyco up: inactive; Mot1 SUMO dose: inactive

Results for COc1ccc(-c2c(NC(=O)c3ccco3)oc3ccccc3c2=O)cc1 ?
Mot1-301 SUMO: inactive; FAS TE block: inactive; H9c2 protect: inactive; Yeast superoxide: inactive; MPTP block: inactive; aDG glyco up: inactive

How did CN(CCOc1ccc(Cl)cc1)CC(=O)Nc1ccc(OC(F)F)cc1 do in these assays?
Mot1-301 SUMO: 403; FAS TE block: inactive; H9c2 protect: inactive; Yeast superoxide: inactive; MPTP block: inactive; aDG glyco up: inactive; Mot1 SUMO dose: inactive

How did CCOc1ccc(C(=O)Nc2ccc(C(F)(F)F)n(C)c2=O)cc1 do in these assays?
Mot1-301 SUMO: active; FAS TE block: inactive; H9c2 protect: inactive; Yeast superoxide: inactive; MPTP block: inactive; aDG glyco up: inactive; Mot1 SUMO dose: inactive

Results for Nc1nc2ccccc2nc1N ?
Mot1-301 SUMO: inactive; FAS TE block: inactive; H9c2 protect: inactive; Yeast superoxide: inactive; MPTP block: inactive; aDG glyco up: inactive

How did CSc1ccccc1C(=O)N1CCCCC1 do in these assays?
Mot1-301 SUMO: inactive; FAS TE block: inactive; H9c2 protect: inactive; Yeast superoxide: inactive; MPTP block: inactive; aDG glyco up: inactive

Results for COc1ccc(-c2cc(C(=O)Nc3cc(C)ccc3O)no2)cc1 ?
Mot1-301 SUMO: 369; FAS TE block: inactive; H9c2 protect: inactive; Yeast superoxide: inactive; MPTP block: inactive; aDG glyco up: inactive; Mot1 SUMO dose: inactive

Results for O=C(NCCc1ccccc1)c1ccc([N+](=O)[O-])cc1 ?
Mot1-301 SUMO: inactive; FAS TE block: inactive; H9c2 protect: inactive; Yeast superoxide: inactive; MPTP block: inactive; aDG glyco up: inactive

Results for CC1(C(=O)Nc2cccnc2)Cc2c(-c3ccc4c(c3)OCO4)ccnc2O1 (configuration not stated) ?
FAS TE block: inactive; H9c2 protect: inactive; MPTP block: inactive; aDG glyco up: inactive
